# According to PubChem BioAssay (NCATS):
# Values joined by “and” are separate entries in the source; they are usually repeats but may differ in a detail not shown here. Equal values may be shown once. Results filed as inconclusive are left out. Active and inactive are the calls of the source. Unless noted, calls come from the whole dose curve.
# Columns and labels:
# [1] = molecular target: Bile acid receptor (Homo sapiens) (UniProt Q96RI1); test: qHTS assay for small molecule antagonists of farnesoid X receptor signaling (AID 588526); note: potency is the fitted concentration of half-maximal effect
# Chain of Bile acid receptor (Homo sapiens) (Q96RI1 whole entry, looked up): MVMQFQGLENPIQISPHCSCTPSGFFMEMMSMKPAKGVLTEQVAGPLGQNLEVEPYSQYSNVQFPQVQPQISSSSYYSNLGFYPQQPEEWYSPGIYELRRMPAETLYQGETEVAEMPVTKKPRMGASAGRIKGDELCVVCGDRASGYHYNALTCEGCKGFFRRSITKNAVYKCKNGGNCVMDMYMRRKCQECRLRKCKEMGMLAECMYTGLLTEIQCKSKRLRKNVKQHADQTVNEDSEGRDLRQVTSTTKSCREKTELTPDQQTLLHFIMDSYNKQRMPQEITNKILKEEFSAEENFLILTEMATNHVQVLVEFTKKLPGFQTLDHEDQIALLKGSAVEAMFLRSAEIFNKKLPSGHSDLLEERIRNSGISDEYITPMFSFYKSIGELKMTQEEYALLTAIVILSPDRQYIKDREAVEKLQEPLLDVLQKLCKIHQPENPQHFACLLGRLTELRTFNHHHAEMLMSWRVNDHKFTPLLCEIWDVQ
# How it was run: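 Antagonist mode: titrated compounds tested against chenodeoxycholic acid stimulation (normalized to 50 uM CDCA and DMSO) in GeneBLAzer HEK293T cells for 16 h. Beta-lactamase read by CCF4 fluorescence; IC50 from Hill fits.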
# [2] = molecular target: Bile acid receptor (Homo sapiens) (UniProt Q96RI1); test: qHTS assay for small molecule agonists of farnesoid X receptor signaling (AID 588527); settings: HEK293T FXR-UAS-bla, beta-lactamase ratio, 16 h; activation: stronger effect = higher value;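 note: series mostly up to about 77 µM; 0% = vehicle basal and 100% = reference agonist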
# How it was run: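 FXR-UAS-bla HEK293T cells (10% dialyzed FBS) preincubated 5-7 h at 37 C, then compounds at up to 92 uM for 16 h at 37 C. CCF4 beta-lactamase read-out after 2 h RT. Normalized to chenodeoxycholic acid (100 uM) and DMSO; Hill fit gave EC50 and efficacy.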
# [3] = molecular target: Glucocorticoid receptor (Homo sapiens) (UniProt P04150); test: qHTS assay for small molecule agonists of glucocorticoid receptor signaling (AID 588532; active = well fitted curve in the direction sought with a large enough effect in the signal ratio, with a control signal flat; the % refers to the signal ratio;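 note: 100% = dexamethasone at 0.1 µM and 0% = DMSO only wells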); settings: HeLa MMTV-bla, beta-lactamase ratio, agonist, 18 h; activation: stronger effect = higher value, percent of dexamethasone control, DMSO zero
# Chain of Glucocorticoid receptor (Homo sapiens) (P04150 whole entry, looked up): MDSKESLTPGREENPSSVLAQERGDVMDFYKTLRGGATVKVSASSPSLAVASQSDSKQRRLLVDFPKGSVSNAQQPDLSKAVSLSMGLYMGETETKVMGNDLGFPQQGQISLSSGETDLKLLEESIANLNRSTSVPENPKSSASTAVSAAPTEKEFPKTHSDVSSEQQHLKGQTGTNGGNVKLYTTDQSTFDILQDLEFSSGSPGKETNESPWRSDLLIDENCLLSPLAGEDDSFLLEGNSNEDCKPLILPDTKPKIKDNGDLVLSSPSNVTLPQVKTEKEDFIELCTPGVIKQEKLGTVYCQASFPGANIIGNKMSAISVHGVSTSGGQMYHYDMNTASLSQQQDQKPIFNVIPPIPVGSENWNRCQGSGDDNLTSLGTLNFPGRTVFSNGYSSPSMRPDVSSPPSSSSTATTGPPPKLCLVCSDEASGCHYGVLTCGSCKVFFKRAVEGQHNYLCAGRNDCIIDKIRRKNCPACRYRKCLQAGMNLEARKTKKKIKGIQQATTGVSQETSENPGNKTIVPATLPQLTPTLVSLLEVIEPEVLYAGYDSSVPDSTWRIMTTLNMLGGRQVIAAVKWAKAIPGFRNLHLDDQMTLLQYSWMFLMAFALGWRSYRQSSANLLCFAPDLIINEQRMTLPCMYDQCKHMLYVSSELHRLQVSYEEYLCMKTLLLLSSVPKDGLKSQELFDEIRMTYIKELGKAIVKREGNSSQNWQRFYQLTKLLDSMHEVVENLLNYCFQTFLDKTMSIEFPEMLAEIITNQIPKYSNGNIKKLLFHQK
# How it was run: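 MMTV-bla HeLa beta-lactamase reporter cells in 1% charcoal/dextran FBS medium, compounds up to 92 uM for 18 h at 37 C, CCF4 readout; normalized to 0.1 uM dexamethasone (100%), EC50 and efficacy from Hill fits.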
# [4] = molecular target: Peroxisome proliferator-activated receptor delta (Homo sapiens) (UniProt Q03181); test: qHTS assay for small molecule agonists of peroxisome proliferator-activated receptor delta signaling (AID 588534);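 note: 0% = DMSO basal wells and 100% = positive control agonist at 10 µM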
# Chain of Peroxisome proliferator-activated receptor delta (Homo sapiens) (Q03181 whole entry, looked up): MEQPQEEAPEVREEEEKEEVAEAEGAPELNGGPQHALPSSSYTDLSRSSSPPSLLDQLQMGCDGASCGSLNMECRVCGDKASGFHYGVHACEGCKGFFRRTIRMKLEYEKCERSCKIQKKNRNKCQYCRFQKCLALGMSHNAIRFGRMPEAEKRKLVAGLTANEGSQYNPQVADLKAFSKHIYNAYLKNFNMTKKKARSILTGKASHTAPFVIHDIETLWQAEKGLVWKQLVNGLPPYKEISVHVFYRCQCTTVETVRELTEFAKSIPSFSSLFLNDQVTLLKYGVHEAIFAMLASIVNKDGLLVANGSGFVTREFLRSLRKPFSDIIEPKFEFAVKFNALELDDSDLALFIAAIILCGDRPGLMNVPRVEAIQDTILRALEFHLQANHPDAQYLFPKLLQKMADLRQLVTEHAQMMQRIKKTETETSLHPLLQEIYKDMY
# How it was run: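 Agonist-mode beta-lactamase reporter readout (CCF4 dye, 2 h at RT) after 18 h at 37 °C exposure to a titration; Hill-equation fitting gave EC50 and maximal response.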
# [5] = qHTS assay for small molecule antagonists of peroxisome proliferator-activated receptor delta signaling (AID 588535; active = well fitted inhibition curve with a large enough effect in the signal ratio, with a control signal flat, not every such curve was filed as active; the % refers to the signal ratio; note: potency is the fitted concentration of half-maximal effect;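 for max response: cells co-treated with a PPAR-delta agonist as stimulator during compound exposure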); settings: HEK293T PPARd-UAS-bla, beta-lactamase FRET ratio, 18 h; 460 nm channel
# How it was run: (§1)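 Fluorescence from CCF4-loaded GeneBLAzer PPAR-delta-UAS-bla HEK293T cells (2 hrs RT loading) quantified reporter inhibition after an 18 hr, 37 C compound exposure across a titration.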
# [6] = molecular target: Peroxisome proliferator-activated receptor delta (Homo sapiens) (UniProt Q03181); test: as above
# How it was run: as §1
# [7] = molecular target: Vitamin D3 receptor (Homo sapiens) (UniProt P11473); test: qHTS assay for small molecule antagonists of vitamin D receptor signaling (AID 588541);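 note: receptor activated by calcitriol during compound treatment; series mostly up to about 77 µM; % is set by controls: 0 for no effect and ±100 for the full control effect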
# Chain of Vitamin D3 receptor (Homo sapiens) (P11473 whole entry, looked up): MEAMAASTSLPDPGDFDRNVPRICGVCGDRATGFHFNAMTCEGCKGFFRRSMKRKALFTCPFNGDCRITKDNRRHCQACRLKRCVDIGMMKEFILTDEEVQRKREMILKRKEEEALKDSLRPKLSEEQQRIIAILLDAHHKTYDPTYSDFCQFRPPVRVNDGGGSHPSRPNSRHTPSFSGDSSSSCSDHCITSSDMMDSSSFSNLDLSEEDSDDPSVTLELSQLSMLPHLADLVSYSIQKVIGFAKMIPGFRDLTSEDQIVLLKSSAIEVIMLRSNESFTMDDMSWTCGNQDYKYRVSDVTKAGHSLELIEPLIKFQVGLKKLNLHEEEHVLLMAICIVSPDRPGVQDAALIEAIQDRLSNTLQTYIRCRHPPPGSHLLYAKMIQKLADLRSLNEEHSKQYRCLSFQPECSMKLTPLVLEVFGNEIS
# How it was run: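 VDR-UAS-bla HEK293T cells in 2% charcoal-stripped FBS were stimulated with 1-alpha,25-dihydroxyvitamin D3 (3 nM final) plus compound for 16 h at 37 C. The beta-lactamase CCF4 readout was normalized to 50 nM agonist and DMSO, and Hill fits gave IC50.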
# [8] = molecular target: Vitamin D3 receptor (Homo sapiens) (UniProt P11473); test: qHTS assay for small molecule agonists of vitamin D receptor signaling (AID 588543);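 note: 0% = DMSO basal and 100% = reference agonist control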
# How it was run: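 β-lactamase reporter, VDR-UAS-bla HEK293T, agonist mode. Cells plated 5 h at 37 °C, compound titration 16 h at 37 °C, CCF4 dye 2 h RT, ratio 460/530 nm. Hill fit → EC50, efficacy vs 50 nM 1α,25-(OH)2D3.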
# [9] = molecular target: Thyroid hormone receptor beta (Homo sapiens) (UniProt P10828); test: qHTS assay for small molecule agonists of thyroid hormone receptor beta signaling (AID 588545);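 note: 0% = DMSO only and 100% = 10 nM T3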
# Chain of Thyroid hormone receptor beta (Homo sapiens) (P10828 whole entry, looked up): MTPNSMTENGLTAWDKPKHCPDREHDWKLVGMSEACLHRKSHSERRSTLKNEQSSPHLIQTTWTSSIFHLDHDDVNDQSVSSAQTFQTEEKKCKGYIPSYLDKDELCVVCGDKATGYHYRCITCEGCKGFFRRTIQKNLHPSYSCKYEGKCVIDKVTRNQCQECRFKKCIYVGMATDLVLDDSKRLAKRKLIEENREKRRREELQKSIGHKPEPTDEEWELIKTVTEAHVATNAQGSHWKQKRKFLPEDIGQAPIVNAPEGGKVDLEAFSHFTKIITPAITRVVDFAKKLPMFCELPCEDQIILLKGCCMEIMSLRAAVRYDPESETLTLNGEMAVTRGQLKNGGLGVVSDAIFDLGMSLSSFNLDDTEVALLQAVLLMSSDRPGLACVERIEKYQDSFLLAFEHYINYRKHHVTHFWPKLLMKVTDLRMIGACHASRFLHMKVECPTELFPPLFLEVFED
# How it was run: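 TR-UAS-bla GripTite HEK 293 cells (2500/well, medium with 2% charcoal/dextran FBS) were treated in agonist mode for 18 h at 37 C, titrated. Beta-lactamase was read by CCF4 ratio after 2 h; normalized to 10 nM T3 (100%) and DMSO, Hill-fitted for EC50 and efficacy.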
# [10] = qHTS assay for small molecule antagonists of retinoid X receptor alpha signaling (AID 588546; active = well fitted inhibition curve with a large enough effect in the signal ratio, with a control signal flat, not every such curve was filed as active; the % refers to the signal ratio; note: potency is the fitted concentration of half-maximal effect;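 for max response: cells stimulated with 9-cis-retinoic acid as agonist; % is set by controls: 0 for no effect and ±100 for the full control effect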); settings: HEK293T RXRa-UAS-bla, beta-lactamase ratio, antagonist mode; measured here: W530 green channel, cytotoxicity proxy
# How it was run: (§2)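 Beta-lactamase reporter inhibition, read as CCF4 fluorescence ratio (ex 405, em 460/530 nm) after 2 h at RT. HEK293T UAS-bla cells, 2500/well, were stimulated with 9-cis-RA at 500 or 100 nM final alongside test compound for 18 h at 37 C.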
# [11] = molecular target: Thyroid hormone receptor beta (Homo sapiens) (UniProt P10828); test: qHTS assay for small molecule antagonists of thyroid hormone receptor beta signaling (AID 588547; active = well fitted inhibition curve with a large enough effect in the signal ratio, with a control signal flat, not every such curve was filed as active; the % refers to the signal ratio; note: potency is the fitted concentration of half-maximal effect); settings: TR-UAS-bla HEK293, beta-lactamase ratio, antagonist mode, 18 h
# How it was run: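 TR-UAS-bla GripTite HEK293 cells in 2% charcoal/dextran FBS medium; compounds 0.59 nM to 92 uM with T3 at 0.4nM final, 18 h at 37 C. Beta-lactamase read by CCF4 fluorescence (460/530 nm); Hill fits gave IC50 and efficacy.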
# [12] = qHTS assay for small molecule activators of the p53 signaling pathway (AID 651743; active = well fitted activation curve with a large enough effect in the signal ratio, not every such curve was filed as active; the % refers to the signal ratio; note: series mostly up to about 92 µM; % of control where 0% means no effect); settings: HCT-116 p53RE-bla, beta-lactamase FRET ratio, 16 h; activation: stronger effect = higher value
# How it was run: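 Following 16 hours of compound exposure at 37 C, HCT-116 cells bearing the p53RE-bla reporter were loaded with LiveBLAzer B/G FRET substrate for 2 hours at room temperature and fluorescence intensity was recorded.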
# [13] = qHTS assay for small molecule activators of the nuclear factor-kappa B (NF-kB) signaling pathway (AID 651749; active = well fitted activation curve with a large enough effect in the signal ratio; the % refers to the signal ratio; note: series mostly up to about 77 µM; % of control where 0% means no effect); settings: NF-kB-bla ME-180 cells, beta-lactamase FRET ratio, 16 h; activation: stronger effect = higher value
# How it was run: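 In this qHTS format, compounds acting as activators increase NF-kB-driven beta-lactamase in ME-180 cells, measured as disrupted FRET after 16 hr exposure at 37C and 5% CO2.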
# [14] = molecular target: Peroxisome proliferator-activated receptor alpha (Homo sapiens) (UniProt Q07869); test: qHTS assay for small molecule agonists of the peroxisome proliferator-activated receptor alpha (PPARalpha) signaling pathway (AID 651778; active = well fitted curve in the direction sought with a large enough effect; an effect the other way counts as inactive or inconclusive; note: % of control where 0% means no effect); settings: PathHunter PPARalpha complementation, chemiluminescence, 6 h; max response: stronger effect = higher value
# Chain of Peroxisome proliferator-activated receptor alpha (Homo sapiens) (Q07869 whole entry, looked up, the tested form may be a part): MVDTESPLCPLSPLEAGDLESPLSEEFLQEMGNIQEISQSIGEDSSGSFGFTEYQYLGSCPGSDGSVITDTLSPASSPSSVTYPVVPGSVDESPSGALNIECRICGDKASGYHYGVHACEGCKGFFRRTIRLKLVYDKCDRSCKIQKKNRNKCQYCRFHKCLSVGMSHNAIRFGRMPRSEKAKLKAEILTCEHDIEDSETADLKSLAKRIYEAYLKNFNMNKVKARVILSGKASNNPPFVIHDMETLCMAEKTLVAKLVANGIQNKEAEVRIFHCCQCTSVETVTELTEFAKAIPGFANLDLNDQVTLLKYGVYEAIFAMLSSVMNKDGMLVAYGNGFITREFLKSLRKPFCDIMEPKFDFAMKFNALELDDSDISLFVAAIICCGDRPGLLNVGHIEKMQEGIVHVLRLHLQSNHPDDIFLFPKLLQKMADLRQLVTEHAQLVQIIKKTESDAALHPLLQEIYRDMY
# How it was run: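 Enzyme-fragment complementation assay in which ligand-bound PPARalpha translocates and forms an active enzyme that generates chemiluminescence. Cells were plated overnight, exposed to compound for 6 hr at 37 C, and then given detection reagent for 60 min at room temperature.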
# [15] = qHTS assay for small molecule agonists of the antioxidant response element (ARE) signaling pathway measured by Nrf2-dependant transcriptional activity - cell viability counter screen (AID 720653; active = well fitted curve in the direction sought with a large enough effect in the repeat runs; an effect the other way counts as inactive or inconclusive; note: % is set by controls: 0 for no effect and ±100 for the full control effect); settings: ARE-bla HepG2 viability, CellTiter-Glo ATP luminescence, 16 h; max response: stronger effect = lower value
# How it was run: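 ARE-bla HepG2 cells treated with compounds for 16 h at 37C; this counter screen measures viability as intracellular ATP by CellTiter-Glo luminescence after 30 min at room temperature.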
# [16] = qHTS assay for cell viability of HEK293 cells (AID 743288; active = well fitted curve in the direction sought with a large enough effect; an effect the other way counts as inactive or inconclusive; note: nearly all actives have a fitted effect of over 50% in size; note: potency is the fitted concentration of half-maximal effect); settings: ATP luminescence (CellTiter-Glo), 18 h; max response: stronger effect = lower value
# How it was run: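 ATP luminescence (CellTiter-Glo) reports metabolically competent cell number after parental HEK293 cells, 2,000/well, were treated with DMSO-dissolved compounds for 18 h at 37 C; reagent incubation 30 min, room temperature.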
# [17] = qHTS assay for cell viability of the p53RE-bla HCT-116 cell line (AID 743292; active = well fitted curve in the direction sought with a large enough effect; an effect the other way counts as inactive or inconclusive; note: % is set by controls: 0 for no effect and ±100 for the full control effect; nearly all actives have a fitted effect of over 55% in size)
# How it was run: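 Readout: CellTiter-Glo luminescence after 30 min RT. Treatment: compounds in DMSO, 16 h, 37 C. Cells: CellSensor p53RE-bla HCT-116, 4,000/well, preincubated 5 h.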
# [18] = molecular target: Retinoic acid receptor RXR-alpha (Homo sapiens) (UniProt P19793); test: qHTS assay for small molecule antagonists of retinoid X receptor alpha signaling (AID 588546); settings: HEK293T RXRa-UAS-bla, beta-lactamase ratio, antagonist mode; note: potency is the fitted concentration of half-maximal effect;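 for max response: cells stimulated with 9-cis-retinoic acid as agonist; % is set by controls: 0 for no effect and ±100 for the full control effect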
# Chain of Retinoic acid receptor RXR-alpha (Homo sapiens) (P19793 whole entry, looked up): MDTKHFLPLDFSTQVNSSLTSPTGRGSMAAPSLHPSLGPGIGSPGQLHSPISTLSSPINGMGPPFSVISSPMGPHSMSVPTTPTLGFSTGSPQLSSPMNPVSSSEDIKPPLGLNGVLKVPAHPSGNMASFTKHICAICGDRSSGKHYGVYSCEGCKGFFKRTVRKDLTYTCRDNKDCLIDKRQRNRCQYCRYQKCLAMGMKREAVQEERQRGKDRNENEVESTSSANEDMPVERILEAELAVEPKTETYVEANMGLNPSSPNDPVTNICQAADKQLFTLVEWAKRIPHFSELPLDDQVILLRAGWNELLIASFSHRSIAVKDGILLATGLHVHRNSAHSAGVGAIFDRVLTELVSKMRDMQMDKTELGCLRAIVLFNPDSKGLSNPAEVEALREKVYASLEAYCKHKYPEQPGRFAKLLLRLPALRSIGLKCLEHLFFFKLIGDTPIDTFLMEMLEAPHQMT
# How it was run: as §2
# [19] = qHTS assay for small molecule agonists of the antioxidant response element (ARE) signaling pathway (AID 651741; active = well fitted activation curve with a large enough effect in the signal ratio; the % refers to the signal ratio; note: potency is the fitted concentration of half-maximal effect)
# How it was run: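 Stably integrated ARE-beta-lactamase reporter HepG2 cells; 16 h compound incubation, 37 C; LiveBLAzer FRET substrate 2 h at room temperature; fluorescence intensity.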
# [20] = qHTS assay for small molecule agonists of the antioxidant response element (ARE) signaling pathway measured by Nrf2-dependant transcriptional activity (AID 720636; active = well fitted curve in the direction sought with a large enough effect in the repeat runs; an effect the other way counts as inactive or inconclusive;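 note: HepG2 cells with an ARE-driven luciferase reporter; % of control where 0% means no effect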)
# How it was run: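 Reporter gene assay, HepG2 ARE-luc: 16 hr compound, 37 C, 5% CO2; read-out luciferase luminescence.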
# [21] = molecular target: Nuclear receptor subfamily 1 group I member 2 (Rattus norvegicus) (UniProt Q9R1A7); test: qHTS assay for small molecule activators of the rat pregnane X receptor (rPXR) signaling pathway (AID 651751; call rule not given here; note: 0% is about no effect); settings: rPXR reporter cells, luciferase (One-Glo), 24 h
# Chain of Nuclear receptor subfamily 1 group I member 2 (Rattus norvegicus) (Q9R1A7 whole entry, looked up): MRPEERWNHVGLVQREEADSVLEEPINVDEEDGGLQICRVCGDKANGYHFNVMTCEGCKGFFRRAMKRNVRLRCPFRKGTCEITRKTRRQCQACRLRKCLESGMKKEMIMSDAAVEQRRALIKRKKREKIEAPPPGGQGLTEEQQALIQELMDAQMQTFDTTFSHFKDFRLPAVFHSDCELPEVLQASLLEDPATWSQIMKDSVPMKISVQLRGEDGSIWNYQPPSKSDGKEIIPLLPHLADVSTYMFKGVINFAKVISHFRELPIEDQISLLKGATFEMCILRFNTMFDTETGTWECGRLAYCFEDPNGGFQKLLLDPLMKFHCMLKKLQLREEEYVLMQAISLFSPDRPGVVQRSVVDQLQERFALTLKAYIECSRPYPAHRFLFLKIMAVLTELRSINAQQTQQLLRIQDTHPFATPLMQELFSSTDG
# [22] = qHTS assay for small molecule activators of the human pregnane X receptor (PXR) signaling pathway (AID 720659; call rule not given here; note: 0% is about no effect)
# [23] = molecular target: Glucocorticoid receptor (Homo sapiens) (UniProt P04150); test: qHTS assay for small molecule antagonists of glucocorticoid receptor signaling (AID 588533; active = well fitted inhibition curve with a large enough effect in the signal ratio, with a control signal flat, not every such curve was filed as active; the % refers to the signal ratio; note: potency is the fitted concentration of half-maximal effect)
# How it was run: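 Antagonist-mode qHTS: compound titrations added to GRE-bla HeLa cells, then dexamethasone 2 nM final; 18 h, 37 C. CCF4 FRET fluorescence normalized to dexamethasone and DMSO; IC50 from Hill fit.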
# [24] = qHTS assay for small molecule agonists of retinoid X receptor alpha signaling (AID 588544); settings: HEK293T RXRa-UAS-bla, beta-lactamase reporter, 18 h; 530 nm emission;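 for activation: 0% = DMSO basal wells and 100% = reference agonist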
# [25] = molecular target: Retinoic acid receptor RXR-alpha (Homo sapiens) (UniProt P19793); test: as above
# [26] = qHTS assay for environmental chemicals that activate the Aryl hydrocarbon Receptor (AhR) signaling pathway (AID 651777; active = well fitted curve in the direction sought with a large enough effect; an effect the other way counts as inactive or inconclusive; note: % of control where 0% means no effect; nearly all actives have a fitted effect of over 15% in size); settings: 1A2-DRE human hepatoma cells, luciferase, 24 h; activation: stronger effect = higher value
# How it was run: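 Stable CYP1A2 promoter/DRE-luciferase human hepatoma line treated 24 hr; One-Glo luminescence, 30 min RT.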
smiles,measurement,setting,value
CNc1cnn(-c2cccc(C(F)(F)F)c2)c(=O)c1Cl,Potency,[1],inactive
same,activation,[2],-1.1% (inactive)
same,activation,[3],-4.87% (inactive)
same,outcome,[4],inactive
same,max response,[5],18.9%
same,Potency,[6],inactive
same,Potency,[7],inactive
same,outcome,[8],inactive
same,Potency,[9],inactive
same,max response,[10],-2.6%
same,activity change % (negative = inhibition),[11],8.76% (inactive)
same,activation,[12],1.24% (inactive)
same,activation,[13],-1.53% (inactive)
same,max response,[14],-1.19% (inactive)
same,max response,[15],3.99% (inactive)
same,max response,[16],-7.33% (inactive)
same,Potency,[17],inactive
CC1COC(Cn2cncn2)(c2ccc(Oc3ccc(Cl)cc3)cc2Cl)O1 (stereo not drawn),Potency,[1],44.7 µM (active)
same,activation,[2],3.21% (inactive)
same,activation,[3],-11.8% (inactive)
same,Potency,[9],inactive
same,max response,[10],9.03%
same,Potency,[18],39.8 µM (active)
same,Potency,[19],15.4 µM (active)
same,activation,[12],12.1% (inactive)
same,max response,[14],6.01% (inactive)
same,Potency,[20],inactive
same,max response,[16],-29.8% (inactive)
same,Potency,[17],inactive
same,max response,[21],-12.8% (inactive)
same,outcome,[22],inactive
CC[C@H](C)C1O[C@]2(C=C[C@@H]1C)C[C@@H]1C[C@@H](C/C=C(\C)[C@@H](O[C@H]3C[C@H](OC)[C@@H](O[C@H]4C[C@H](OC)[C@H](NC(C)=O)[C@H](C)O4)[C@H](C)O3)[C@@H](C)/C=C/C=C3\CO[C@@H]4[C@H](O)C(C)=C[C@@H](C(=O)O1)[C@]34O)O2 (stereo partly drawn),activation,[2],6.91% (inactive)
CC(C)N(C(=O)SCC(Cl)=C(Cl)Cl)C(C)C,activation,[2],4.22% (inactive)
same,activation,[3],18.5% (inactive)
same,Potency,[23],inactive
same,outcome,[4],inactive
same,Potency,[7],inactive
same,outcome,[8],inactive
same,max response,[10],9.5%
same,max response,[18],10.8% (inactive)
same,activity change % (negative = inhibition),[11],-15.2% (inactive)
same,activation,[12],-5.02% (inactive)
same,activation,[13],-1.22% (inactive)
same,max response,[14],22.8% (inactive)
same,Potency,[20],inactive
same,max response,[15],15.1% (inactive)
same,max response,[16],2.96% (inactive)
CCCCC(C=O)CC (stereo not drawn),activation,[2],-2.35% (inactive)
same,outcome,[4],inactive
C1COC1,activation,[2],-2.57% (inactive)
same,outcome,[4],inactive
Cc1ccc2cccnc2c1,activation,[2],1.5% (inactive)
CO/N=C1\C[C@]2(C[C@@H]3C[C@@H](C/C=C(\C)C[C@@H](C)/C=C/C=C4\CO[C@@H]5[C@H](O)C(C)=C[C@@H](C(=O)O3)[C@]45O)O2)O[C@H](/C(C)=C/C(C)C)[C@H]1C,activation,[2],6.07% (inactive)
same,outcome,[4],inactive
COC(=O)N(OC)c1ccccc1COc1ccn(-c2ccc(Cl)cc2)n1,activation,[2],11.5% (inactive)
same,activation,[3],-3.13% (inactive)
same,outcome,[8],inactive
same,max response,[24],-23.9%
same,Potency,[25],inactive
same,Potency,[9],inactive
same,max response,[10],-0.714%
same,Potency,[18],3.16 µM (active)
same,Potency,[11],6.31 µM (active)
same,Potency,[19],5.45 µM (active)
same,activation,[26],10.6% (inactive)
same,max response,[14],-0.36% (inactive)
same,Potency,[20],inactive
same,Potency,[17],inactive
same,max response,[21],-12.5% (inactive)
same,outcome,[22],inactive
Nc1ncnc2c1ncn2[C@H]1CC[C@@H](CO)O1,activation,[2],0.029% (inactive) and -3.36% (inactive)
Cc1ccc(S(=O)(=O)NC2CCCCC2)cc1,activation,[2],0.615% (inactive)
COc1cccc(N)c1,activation,[2],2.13% (inactive)
CCC[CH2][Sn]([Cl])([Cl])[CH2]CCC,activation,[2],-1.2% (inactive)
same,activation,[3],-12% (inactive)
same,Potency,[23],15.8 µM (active)
same,max response,[5],-91.3%
same,Potency,[6],3.98 µM (active)
same,Potency,[9],inactive
same,max response,[10],25.9%
same,Potency,[18],3.98 µM (active)
same,Potency,[19],1.93 µM (active)
same,activation,[13],-3.49% (inactive)
same,activation,[26],-11.4% (inactive)
same,max response,[14],-2.73% (inactive)
same,Potency,[20],inactive
same,Potency,[16],39.8 µM (active)
same,max response,[21],-14.6% (inactive)
